Source: PubChem BioAssay (National Center for Advancing Translational Sciences (NCATS))
ELG1 repair inh = qHTS screen for small molecules that inhibit ELG1-dependent DNA repair in human embryonic kidney (HEK293T) cells expressing luciferase-tagged ELG1; HEK293T ELG1-luciferase reporter, luminescence, 16 h; DNA damage induced by 5-fluorouridine; Potency, µM (series often up to 46.1 µM), inactives show top-dose activity change, negative = inhibition, usual class: inhibitors; 330,000 compounds, 2.3% hits; AID 504467, 2011; further: on the % scale 0 is the no-effect control and ±100 the full control effect; nearly all actives have a fitted effect of over 55% in size
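Luminescence from the luciferase reporter, measured 30 min after ONE-Glo reagent at room temperature, was the read-out. Beforehand, 2,000 cells per well were exposed for 16 hr at 37 °C to 5-fluorouridine together with compound or vehicle.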
SMN2 splice up = qHTS Assay for Enhancers of SMN2 Splice Variant Expression. Potency, µM (highest dose often 46.1 µM), for inactives: at the top dose activity change, positive = activation, most hits filed as activators. 210,000 compounds, 2.8% hits. HEK293 SMN2-luciferase splicing reporter, luminescence, 30-36 h; further: % of control where 0% means no effect; nearly all actives have a fitted effect of over 55% in size
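HEK293 cells carry an SMN2 […]–luciferase reporter in which exon 7 inclusion puts luciferase in frame. Cells were plated 10-12 h before compound addition, then incubated 30-36 h at 37C. ONE-Glo luminescence was read; sodium butyrate at 4.5 mM final served as control.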
FLuc counter = qHTS profiling assay for firefly luciferase inhibitor/activator using purifed enzyme and Km concentrations of substrates (counterscreen for miR-21 project) | 360,000 compounds, 6.9% hits | Potency, µM (doses to about 57.5 µM), for inactives: top-dose activity change, negative = inhibition, usual class: inhibitors | purified FLuc, Km substrates, luminescence inhibition | Luciferin 4-monooxygenase (Photinus pyralis), P08659;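 further: plate controls were vehicle for no effect and reference inhibitor for full effect; nearly all actives have a fitted effect of over 55% in size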
Target sequence (P08659 whole entry, looked up): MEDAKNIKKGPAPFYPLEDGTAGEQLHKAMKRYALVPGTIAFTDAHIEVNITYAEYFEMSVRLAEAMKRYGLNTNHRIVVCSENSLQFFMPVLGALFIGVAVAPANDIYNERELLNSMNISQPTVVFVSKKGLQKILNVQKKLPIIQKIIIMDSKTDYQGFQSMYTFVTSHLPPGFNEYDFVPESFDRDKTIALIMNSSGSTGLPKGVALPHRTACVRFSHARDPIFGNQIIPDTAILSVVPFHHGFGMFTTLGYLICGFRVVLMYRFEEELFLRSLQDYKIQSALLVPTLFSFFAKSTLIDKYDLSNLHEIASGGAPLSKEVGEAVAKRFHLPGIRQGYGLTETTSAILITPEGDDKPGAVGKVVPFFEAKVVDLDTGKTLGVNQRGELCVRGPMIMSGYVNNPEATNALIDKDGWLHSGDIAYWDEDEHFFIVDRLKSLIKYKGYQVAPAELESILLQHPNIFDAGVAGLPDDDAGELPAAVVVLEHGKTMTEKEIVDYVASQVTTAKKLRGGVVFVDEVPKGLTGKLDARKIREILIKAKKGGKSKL
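Purified P. pyralis luciferase (10nM final) with 10uM D-luciferin and 10uM ATP (Km levels) in 50mM Tris acetate pH 7.5, 10mM Mg acetate, 0.01% Tween-20, 0.05% BSA; qHTS 6-point titration, ~60 µM downward; luminescence read.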
ELG1 genotox = qHTS screen for small molecules that induce genotoxicity in human embryonic kidney (HEK293T) cells expressing luciferase-tagged ELG1; HEK293T ELG1-luciferase reporter, luminescence, 16 h; 330,000 compounds, 1.3% hits; AID 504466, 2011; Potency, µM (top dose mostly 46 µM), inactives show at the top dose activity change, positive = activation, usual class: activators; further: % of control where 0% means no effect; nearly all actives have a fitted effect of over 60% in size
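Screening used a luciferase reporter fused to human ELG1 in HEK293T cells. Luminescence was read on a CCD plate imager after 16 hr exposure and 30 min ONE-Glo incubation.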
Rab9 promoter act = qHTS Assay for Rab9 Promoter Activators; 320,000 compounds, 2.8% hits; Potency, µM (top dose mostly 9.22 µM), for inactives: top-dose activation, negative = inhibition, most hits filed as activators; Huh7 Rab9 promoter-luciferase reporter, luminescence, 24 h; further: % of control where 0% means no effect; nearly all actives have a fitted effect of over 60% in size
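Promoter activation is measured as luciferase luminescence in Huh7 cells stably transfected with a Rab9 promoter–luciferase construct, following 24 h compound exposure at 37 °C and 10 min reagent incubation at ambient temperature.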
NPC1 promoter act = qHTS Assay for NPC1 Promoter Activators; Huh7 NPC1 promoter luciferase reporter, 24 h; Potency, µM (top dose mostly 9.22 µM), for inactives: at the highest dose activation, usual class: activators; 320,000 compounds, 2.4% hits; AID 485313, 2010; further: % of control where 0% means no effect; nearly all actives have a fitted effect of over 60% in size
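Quantitative HTS used a cell-based reporter: Huh7 cells stably bearing the NPC1 promoter upstream of luciferase were treated with compounds for 24 h, and promoter activation was read as luminescence.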
An asterisk follows results filed as active; ? = inconclusive; · = no result shown; [ ] = another dose, or the depositor's remark. An excerpt weighted towards active compounds, which were near 9.4% of everything screened. The call rests on the fitted dose curve; in most records, active means well fitted curve in the direction sought with a large enough effect; inconclusive means small, poorly fitted or top-dose-only effect, or another doubt; inactive means no such curve, though single readings can be large; an effect the other way counts as inactive or inconclusive. Potency means the concentration at half of the fitted maximal effect.

SMILES	ELG1 repair inh	SMN2 splice up	FLuc counter	ELG1 genotox	Rab9 promoter act	NPC1 promoter act
COc1ccc(Nc2c3c(nc4nncn24)CCC3)cc1Cl	·	-9%	5%	·	·	·
Brc1ccc2nc(N3CCN(c4ccccc4)CC3)sc2c1	?	3.2µM*	?	2.3µM*	1µM*	1.8µM*
O=C(Cn1ncc2ccsc2c1=O)N1CCN(c2ccc(Cl)cc2)CC1	·	-25%	-3%	·	·	·
Cc1c(C(=O)O)oc2c(F)cccc12	-1%	7%	-20%	0%	-3%	-3%
CCc1ccc(CNC(=O)c2ccc(OC3CCN(C(C)=O)CC3)c(OC)c2)nc1	-17%	·	0%	-1%	-2%	-3%
O=C(Nc1ccc2c(c1)CCC2)c1cnccn1	?	13µM*	12µM*	6.5µM*	3.2µM*	3.5µM*
Cc1ccccc1CCN1CCCC(CN(C)C(=O)c2ccc3ncccc3c2)C1 (centres undefined)	-8%	·	-3%	14%	4%	10%
Cc1cc(-c2ccccc2)nc(N/N=C/c2ccc(O)cc2O)n1	?	·	?	0%	4%	3%
Cc1ccc(-c2cc3ncc(C(=O)c4cc([N+](=O)[O-])ccc4O)cn3n2)cc1	·	-9%	9.5µM*	·	·	·
COc1ccc(/C=C/c2ccncc2)cc1	?	?	12µM*	?	2.8µM*	3.5µM*
CC(C)(CO[C@H]1C[C@H]2CC[C@@]1(C)C2(C)C)[N+](=O)[O-]	·	-16%[9.22 µM]	·	·	·	·
COc1cccc(C2CC(=O)Nc3c2c(=O)n(C)c2ncnn32)c1OC (centres undefined)	·	1%	1%	·	·	·
Cc1c(C(=O)NC2CCOC2)oc2c(F)cccc12 (centres undefined)	?	·	11µM*	18%[9.26 µM]	2.5µM*	2.2µM*
COc1ccc(-c2noc(CSc3nnc(-c4ccccc4)n3C)n2)cc1	0%	-5%	21µM*	5%	3%	2%
Oc1ccc(-c2nnc(SCC3CCCCC3)o2)cc1	?	?	15µM*	?	2.8µM*	3.2µM*
O=C(O)/C=C/c1cccc(NS(=O)(=O)c2ccccc2)c1	-5%	13%	-1%	0%	-3%	-3%
Cc1noc(NS(=O)(=O)c2ccc(NC(=O)c3ccc(OC(C)C)cc3)cc2)c1C	2%	·	13µM*	3%	1%	-1%
c1ccc(CN=C2NN=C(c3cc4ccccc4o3)CS2)cc1	?	18%	17µM*	1%	18%	18%
CCCc1cc(C(=O)Nc2cc(Cl)ccc2O)no1	?	·	11µM*	16µM*	?	?
CS/C(Nc1cc(Cl)ccc1Cl)=C(/C#N)C(=O)c1ccco1	?	·	2.1µM*	21µM*	?	?
CN(Cc1ccccc1)Cc1nc2c(c(=O)n(C)c(=O)n2C)n1Cc1ccc(F)cc1	18µM*	-16%	-3%	-5%	2%	17%
O=C(Nc1ccccc1)Nc1ccc(Oc2cccnc2)nc1	?	·	13µM*	6%	25%	27%
CCc1nc(SCC(=O)c2ccc3c(c2)OCCO3)c2ccccc2n1	?	-37%	?	-6%	-1%	0%
COc1ccc(CCNC(=O)CCSCc2ccccc2Cl)cc1OC	·	·	3%	·	·	·
O=C(NCCc1ccccc1)c1ccc(Cn2c(SCc3ccccc3F)nc3cccnc32)cc1	·	·	5.4µM*	·	·	·
O=C(NCCN1CCOCC1)c1ccccc1N1C(=O)[C@@H]2Cc3c([nH]c4ccccc34)C(c3ccc(F)cc3)N2C1=O (some centres undefined)	5.2µM*	·	0%	-4%	9%	4%
CC1=C(C(=O)NCc2ccc(C)cc2)C2(CCCCC2)OC1=O	·	·	-8%	·	·	·
